Source: PubChem BioAssay
PAFAH2 inh: PAFAH2 enzyme inhibitors, primary screen, biochemical, fluorescence polarization, human; recombinant PAFAH2, FP-rhodamine activity probe; inhibition, % at 3.39 µM; actives 0.99% (n = 340,000); AID 492956, 2010;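 active = inhibition above the mean over all tested compounds plus 3 SD, cut at about 30% in these data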;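 note: inhibitors block probe labeling of enzyme so polarization drops; 0% = enzyme with DMSO and 100% = wells lacking PAFAH2 protein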
rCAG RNA binder: binders of r(CAG) RNA repeats, primary screen, biochemical, fluorescence | r(CAG) RNA repeat, TO-PRO-1 dye displacement fluorescence | inhibition, % at 3 µM | actives 1.3% (n = 370,000) | AID 651821, 2012;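 active = inhibition above the plate cutoff, the mean of all test compounds on that plate plus 3 SD, cut at about 35% in these data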;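 note: 0% = DMSO alone and 100% = 100 µM mitoxantrone as full dye displacement; higher means more dye released from RNA so lower well fluorescence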
ZTA counter: counter-screen for EBNA-1 inhibitors: inhibitors of Epstein-Barr virus ZTA; inhibition, % at 11 µM; actives 0.15% (n = 320,000); ZTA-DNA binding, fluorescence polarization; P03206; in the data active = inhibition above about 33%
Target sequence (P03206 whole entry, looked up): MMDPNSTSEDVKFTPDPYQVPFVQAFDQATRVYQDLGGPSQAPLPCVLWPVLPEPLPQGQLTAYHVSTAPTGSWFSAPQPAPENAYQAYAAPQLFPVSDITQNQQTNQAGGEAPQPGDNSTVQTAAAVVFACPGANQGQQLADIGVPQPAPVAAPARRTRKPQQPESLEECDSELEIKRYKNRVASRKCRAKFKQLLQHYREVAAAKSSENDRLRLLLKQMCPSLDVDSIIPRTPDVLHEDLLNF
PAFAH1B2 inh: PAFAH1B2 enzyme inhibitors, primary screen, biochemical, fluorescence polarization, human; Platelet-activating factor acetylhydrolase IB subunit alpha2 (Homo sapiens), P68402; recombinant PAFAH1B2, FP-rhodamine activity probe; inhibition, % at 3.39 µM; actives 1.2% (n = 340,000); AID 492953, 2010;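 active = inhibition above the mean of all tested compounds plus 3 SD, cut at about 24% in these data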;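 note: 0% = enzyme with DMSO and 100% = wells lacking PAFAH1B2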
Target sequence (P68402 whole entry, looked up): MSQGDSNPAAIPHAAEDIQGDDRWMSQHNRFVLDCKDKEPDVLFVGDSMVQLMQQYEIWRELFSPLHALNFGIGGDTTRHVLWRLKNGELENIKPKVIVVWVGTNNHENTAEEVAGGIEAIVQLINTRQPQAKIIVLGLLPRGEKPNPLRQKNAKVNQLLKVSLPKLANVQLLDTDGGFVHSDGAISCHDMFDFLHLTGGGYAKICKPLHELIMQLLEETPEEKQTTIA
PAFAH1B3 FP inh: PAFAH1B3 enzyme inhibitors, primary screen, biochemical, fluorescence polarization, human | recombinant PAFAH1B3, FP-rhodamine probe | inhibition, % at 3.39 µM | actives 0.28% (n = 340,000);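 active = inhibition above the screen-wide average of all tested compounds plus 3 SD, cut at about 25% in these data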;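 note: 0% = enzyme with DMSO only and 100% = wells lacking PAFAH1B3 protein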
EBNA-1 inh: EBNA-1 DNA-binding inhibitors, primary screen, biochemical, fluorescence polarization. actives 0.34% (n = 300,000). inhibition, % at 14.8 µM; in the data active = inhibition above about 28%
rCAG binder conf: small molecules binding CAG repeat RNA – biochemical, fluorescence, confirmation; shares compounds with rCAG RNA binder; r(CAG) RNA repeat, TO-PRO-1 dye displacement fluorescence; inhibition, % at 3 µM; actives 70% (n = 4,300); AID 652065, 2013;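 active = inhibition above a per-plate cutoff, the mean inhibition of sample wells plus 3 SD, cut at about 35% in these data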;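 note: loss of TO-PRO-1 fluorescence as compound displaces dye from 1x1 AA loop RNA; 0% = DMSO only wells and 100% = 100 µM mitoxantrone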
DNA CAG counter: displacement of TO-PRO-1 from CAG DNA duplex, counter-screen for rCAG RNA repeat binder project, biochemical, fluorescence, TO-PRO-1 dye, d(CAG) DNA oligo; shares compounds with rCAG RNA binder; d(CAG) DNA oligo TO-PRO-1 dye displacement; inhibition, % at 3 µM; actives 94% (n = 4,300);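 active = inhibition above its plate's cutoff, the mean test-well inhibition plus 3 SD, cut at about 4.8% in these data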;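 note: 0% = DNA dye mix with DMSO and 100% = 100 µM mitoxantrone; hits displace the dye from DNA and so lower well fluorescence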
An asterisk follows results filed as active; . = no result given. In the library only some 2.9% were active in any assay of this set; here they are far more common.

SMILES	PAFAH2 inh	rCAG RNA binder	ZTA counter	PAFAH1B2 inh	PAFAH1B3 FP inh	EBNA-1 inh	rCAG binder conf	DNA CAG counter
Cc1cc2c(cc1S(=O)(=O)NCc1ccccc1)NC(=O)CO2	-0.2	-4.6	10.3	11.0	0.0	-0.5	.	.
O=C(OC12CCCN(C1)/C(=C/c1ccccc1)C2)c1ccc(F)cc1 (stereo not drawn)	.	7.7	.	.	.	.	.	.
C=CCOc1ccc(C=NNc2ccc(S(=O)(=O)Nc3ccccc3C(=O)O)cc2[N+](=O)[O-])cc1OC	13.2	37.5*	.	9.8	15.1	.	94.5*	80.2*
O=C(Nc1ccccc1N1CCOCC1)c1cccc(Oc2ccccc2)c1	8.7	-2.0	-4.5	1.0	5.1	-10.8	.	.
O=C(Nc1ccccc1C(=O)O)c1cc(S(=O)(=O)N2CCOCC2)c(Br)s1	24.2	46.5*	-13.5	-1.8	-0.5	1.7	66.5*	36.1*
C=CCCC(=O)Nc1nc(C)c(-c2csc(Nc3cc(Cl)ccc3OC)n2)s1	13.3	26.8	-6.8	2.9	14.0	4.0	.	.
CN(CCc1ccccc1)C(=O)c1ccc(NC(=O)Cc2ccc(NC(=O)C3CCCN(C(=O)C4CC4)C3)cc2)cc1 (stereo not drawn)	1.0	1.0	.	6.2	9.5	.	.	.
CCOC(=O)CC[C@@]1(C(=O)OCC)C[C@@H](CC(=O)NCc2ccc(C)o2)C(=O)N2CCCC=C21	.	48.9*	.	.	.	.	2.3	1.0
O=C(O)c1cccc(-c2ccc(/C=N/NC(=O)C3COc4ccccc4O3)o2)c1 (stereo not drawn)	5.6	18.4	4.8	5.7	-3.5	9.0	.	.
COc1cccc(/C=C2\SC(=S)N(NS(=O)(=O)c3ccccc3)C2=O)c1OC	15.0	74.4*	-19.6	-1.3	7.9	-6.0	64.6*	27.7*
O=C1Nc2ccc(Br)cc2/C1=C/C(=O)c1ccc2c(c1)OCO2	7.5	43.6*	-14.5	4.9	3.2	-1.2	26.0	14.5*
Cc1cc(C(=O)N2CCN(C/C=C/c3ccccc3)CC2)cs1	-2.2	.	-1.4	4.9	1.0	1.2	.	.
O=C(COC(=O)/C=C/c1ccc(S(=O)(=O)N2CCOCC2)cc1)NCc1ccc(Cl)cc1	15.2	-2.3	0.9	3.9	1.3	-2.4	.	.
COc1ccc([C@@H]2C[C@H]3[C@@H](CN2S(=O)(=O)c2ccccc2)C(=O)C[C@@H](c2ccc(OC)cc2)N3S(=O)(=O)c2ccccc2)cc1	.	14.0	.	.	.	.	.	.
Cc1cc(=O)n2nc(N3CCCC(C(=O)Nc4cccc(C)c4C)C3)sc2n1 (stereo not drawn)	.	1.4	.	.	.	.	.	.
O=C(O)Cn1cc(/C=C2/SC(=O)N(CC(=O)N3CCCCCC3)C2=O)c2ccccc21	.	40.3*	-1.3	.	.	4.1	36.9*	10.4*
Cc1ccc(NC(=O)CN2C(=O)S/C(=C\c3cc(C)n(-c4ccc(C(=O)O)cc4)c3C)C2=O)cc1	2.4	68.2*	-5.0	1.3	9.0	10.4	85.2*	47.5*
C[C@H](CO)N1C[C@H](C)[C@H](CN(C)C(=O)NC2CCCCC2)OCc2cnnn2CCCC1=O	.	1.1	.	.	.	.	.	.
O=[N+]([O-])c1cc(/C=N\Nc2nc(-c3ccccc3)cs2)ccc1O	32.1*	65.6*	5.8	12.6	21.6	-2.1	53.8*	22.9*
Cc1ccc2c(c1)N(CCCC(=O)N(C)Cc1ccccc1Cl)C(=O)CO2	.	-1.4	.	.	.	.	.	.
Cc1ccc(-n2c(SCc3c(Cl)cccc3Cl)nnc2-c2ccco2)cc1	.	-0.2	.	.	.	.	.	.
Cc1ccc(CS(=O)(=O)c2cn(CC(=O)N3CCOCC3)c3ccccc23)cc1	0.2	-0.7	13.9	0.3	6.3	-1.4	.	.
CCCCOC(=O)c1ccc(N)cc1	-2.3	-0.9	8.0	-1.4	7.7	-1.5	.	.
CC(C)c1cccc(C(C)C)c1NC(=O)COC(=O)c1ccc2c(c1)S(=O)(=O)c1ccccc1C2=O	-4.0	1.0	-2.6	-2.0	4.2	7.9	.	.
COC(=O)[C@]12C[C@H](CC(=O)NCc3ccccc3)C(=O)N(Cc3ccc(Cl)cc3Cl)C1=C[C@H](COCc1ccccc1)O[C@@H]2C	.	11.9	.	.	.	.	.	.
SMILES	PAFAH2 inh	rCAG RNA binder	ZTA counter	PAFAH1B2 inh	PAFAH1B3 FP inh	EBNA-1 inh	rCAG binder conf	DNA CAG counter
O=C(CN(Cc1ccccc1Cl)S(=O)(=O)c1ccc(Cl)cc1)N/N=C/c1ccc(C(=O)O)cc1	7.0	70.6*	.	-1.8	-6.1	.	55.0*	19.9*
C=CCN1C(=O)[C@H](CC(=O)NCc2cccc(C(F)(F)F)c2)[C@@]2(C(=O)OCC)CCCC=C12	.	3.3	.	.	.	.	.	.
Cc1ccc(C2=NC(=O)/C(=C/c3cc(O)c(O)c(Br)c3)S2)cc1	78.0*	84.2*	.	36.6*	47.7*	.	86.2*	52.3*
COc1ccccc1N(Cc1ccccc1)S(=O)(=O)c1cc(C(=O)O)ccc1Cl	3.2	65.0*	0.9	6.6	-0.7	-5.3	46.9*	12.6*
O=C(COC(=O)c1cc(-c2ccco2)nc2ccccc12)NCc1ccc2c(c1)OCO2	2.5	37.5*	5.6	0.0	6.1	4.3	15.4	8.0*
CCCCOc1ccc(NC(=O)Nc2nnc(C)s2)cc1	3.4	36.6*	13.7	4.3	6.7	12.0	10.2	8.2*
Cc1ccc(OCC(=O)N/N=C\c2ccc(-c3cccc(C(=O)O)c3)o2)c(C)c1	9.5	45.6*	0.4	2.7	5.5	-2.5	41.6*	11.0*
Cc1ccc(NC(=O)C2CCCN2S(=O)(=O)c2cccnc2)c(C)c1 (stereo not drawn)	.	-0.1	.	.	.	.	.	.
COc1ccc(S[C@]2(C(=O)N(C)C)CC(=O)N(C(=O)C3CC3)[C@@H]2c2ccc(OC)cc2)cc1	.	2.6	.	.	.	.	.	.
CN(C)c1cccc(/C=C2\CC3(OC(=O)c4ccc(F)cc4)CCCN2C3)c1 (stereo not drawn)	.	3.1	.	.	.	.	.	.
Cc1noc(NS(=O)(=O)c2ccc(NC(=O)CSc3nc4c(cc3C#N)CCC4)cc2)c1C	9.1	25.7	-1.2	7.0	-2.8	-4.9	.	.
O=C(O)COc1ccc(/C=C/c2ccc3cccc([N+](=O)[O-])c3n2)cc1	10.4	37.2*	1.2	1.3	10.2	3.5	27.1	8.4*
O=C(O)/C(CC(=O)c1ccc(Cl)cc1)=N/Nc1ccc([N+](=O)[O-])cc1[N+](=O)[O-]	20.9	91.7*	5.6	20.2	9.9	2.2	89.5*	66.1*
